# Source: PubChem (National Center for Advancing Translational Sciences (NCATS))
# PI5P4K alpha inh = inhibitors of human PI5P4K alpha | P48426 | PI5P4Kalpha enzyme, ADP-Glo luminescence, 60 min; stronger effect = lower value | max response, % | hit rate 1.2% among 330,000 | AID 652105; active = max response of -50% or lower; inconclusive = between -30% and -50%; inactive = -30% or higher; note: value at the top dose of about 77 µM
#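 Human PI5P4Kalpha with substrate in 0.038 M HEPES pH 7.4, 0.28 mM EGTA, 0.1% CHAPS, 5% DMSO; reaction started with 5 microM ATP (final), 60 min at room temperature. ADP formed read by ADP-Glo luminescence.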
# PLK1 PBD block = inhibitors of human PLK1 polo-box domain binding. P53350. Plk1 PBD binding of FITC phosphopeptide, fluorescence polarization. Potency, µM, hits mostly inhibitors. hit rate 2.8% among 360,000; note: series mostly up to about 57 µM; nearly all actives have a fitted effect of over 65% in size
# BAZ2B inh = blocks human BAZ2B | AlphaScreen BAZ2B-H3K14Ac peptide displacement | AID 504333 | Potency, µM (doses to about 114 µM), most hits filed as inhibitors | Q9UIF8 | hit rate 4.4% among 360,000; note: nearly all actives have a fitted effect of over 60% in size
#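 In this displacement format the biotinylated H3(5-23) peptide acetylated at Lys14 serves as ligand at 50 nM, with BAZ2B at 50 nM in PBS pH 7.4 containing 0.01% Tween-20. Donor and acceptor beads are 10 ug/mL final.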
# JMJD2A Tudor inh = JMJD2A Tudor domain (human) inhibition. hit rate 4.4% among 390,000. AID 504339. AlphaScreen JMJD2A-Tudor / H3K4me3 peptide binding. O75164. Potency, µM (top dose mostly 114 µM), usual class: inhibitors; note: nearly all actives have a fitted effect of over 50% in size
# G9a inh = G9a (human) methyltransferase inhibition | G9a H3K9 monomethylation, AlphaScreen, 2 h | Potency, µM (titrated, usually from 102 µM), actives largely listed as inhibitors | hit rate 8.8% among 350,000; note: nearly all actives have a fitted effect of over 75% in size
#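 Readings reflect AlphaScreen signal from monomethyl-H3K9 antibody detection. HMT at 20 nM; substrate b-H3K9 500 nM; cofactor SAM 20 uM; 2 h RT reaction; compounds tested as titrations in qHTS with 15 min preincubation.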
# HP1b chromo inh = HP1-beta chromodomain-methylated histone interaction inhibition | P83916 | AlphaScreen HP1-beta / biotin-H3K9me3 peptide binding | Potency, µM (titrated, usually from 114 µM), usual class: inhibitors | hit rate 0.56% among 390,000 | AID 540317; note: nearly all actives have a fitted effect of over 70% in size
#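 Compound inhibition of the preformed complex between 50 nM HP1-beta and 50 nM biotinylated H3K9me3 peptide was read by AlphaScreen. Buffer was PBS pH 7.4 with 0.01% Tween-20. Incubations ran 30 min at room temperature, with 10 ug/mL donor/acceptor beads.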
# Numbers stand for hits; – = inactive; ? = inconclusive; · = not tested or not shown; ! = a repeat was not active; [ ] = another dose, or the depositor's remark. Only some compounds are listed: those with a hit (about 12% of all), similar ones and a draw of the others. Unless noted, calls come from the whole dose curve; as a rule, active = well fitted curve in the direction sought with a large enough effect; inconclusive = small, poorly fitted or top-dose-only effect, or another doubt; inactive = no such curve, though single readings can be large; an effect the other way counts as inactive or inconclusive.
SMILES,PI5P4K alpha inh,PLK1 PBD block,BAZ2B inh,JMJD2A Tudor inh,G9a inh,HP1b chromo inh
O=C(NNS(=O)(=O)c1ccccc1Cl)C1COc2ccccc2O1 (configuration not stated),–,19µM,·,–,·,–
CCC(C)N(C(=O)CSc1nc(-c2cccs2)nc2ccccc12)C1CCS(=O)(=O)C1 (configuration not stated),–,–,·,–,·,–
CCOC1=C/C(=C/c2c(N)n3nc(CC(=O)N4CCCCC4)sc3nc2=O)C=CC1=O,-66,?,?,?,50µM,–
O=C(CCc1c[nH]c2ccccc12)NCc1ccncc1,–,–,–,–,50µM,–
Cc1nnc(N2C(=O)C(=O)/C(=C(/O)c3ccc4c(c3)OCCO4)C2c2ccc(F)cc2)s1 (configuration not stated),–,–,–,–,45µM,–
COc1cccc2c1Oc1ncccc1N(C(=O)CCC(=O)NCc1ccc(C)cc1)C2,–,–,–,–,5.62µM!,–
O=c1cc(-c2ccccc2Cl)oc2c(Br)ccc(O)c12,–,–,–,–,56µM!,–
Cc1nc(C)c(C(=O)OCC(=O)NCCc2ccc(F)cc2)s1,–,–,–,–,40µM,–
CC(=O)OCC1(C)CN(c2ccccc2)N(C(=O)c2ccc(C(C)(C)C)cc2)C1=O (configuration not stated),–,–,–,–,40µM,–
COc1ccc(N/N=C(/N=Nc2nc(C)cc(=O)[nH]2)c2ccccc2)cc1,–,–,7.08µM,?,?,15.8µM
CC(=O)Nc1ccc(NC(=O)c2sc3nc4n(c(=O)c3c2C)CCCCC4)cc1,–,–,–,–,–,–
COc1ccc(C(=O)/C=C(\C)Nc2ccc(NC(C)=O)cc2)cc1,·,–,79µM,?,35µM,–
CCOc1cc(/C=N/n2cnnc2)ccc1OCC(=O)Nc1ccccc1OC,–,–,–,–,–[12.7 µM],–
O=[S+]([O-])(c1ccc2c(c1)OCCO2)N1CCN([S+](=O)([O-])c2ccc(F)cc2Cl)CC1,·,·,·,–,·,·
COc1ccccc1N1CCN(c2ncnc3c2c(-c2ccccc2)cn3-c2cccc(C)c2)CC1,·,·,?,–,–,–
O=C(Nc1ccc(Br)cc1F)c1ccncc1,–,–,–,–,–,–
COc1ccccc1CNc1nc(-c2ccccc2OC)nc2ccccc12,·,·,·,·,–[0.501 µM],·
COCC(C)n1c(C)cc(C(=O)CSc2ncccn2)c1C (configuration not stated),–,–,?,–,35µM,–
CCOc1cc(/C=C2/C(=O)N(c3ccccc3)N=C2C)ccc1OC(=O)c1cccs1,·,2.1µM,50µM,?,40µM,–
O=[N+]([O-])c1ccc(N/N=C2/CCCCC2c2ccccn2)cc1 (configuration not stated),–,–,?,15.8µM,31.6µM,–
CCOc1ccc2nc(N3CCN(C(=O)CS(=O)(=O)c4ccc(F)cc4)CC3)sc2c1,·,·,–,–,–,–
Cc1cccc(NC(=O)CSc2cn(CC(=O)N3CCCCCC3)c3ccccc23)c1,·,·,–,–,–,–
COc1ccc(CC(=O)NNc2ncnc3c2cnn3C)cc1OC,–,?,–,–,?,–
COc1ccc(NCC(O)COc2ccc(C(C)(C)C)cc2)cc1 (configuration not stated),–,–,?,?,?,?
CCC(C(=O)Nc1cc(-c2nc3cccnc3s2)ccc1C)c1ccccc1 (configuration not stated),·,·,?,–,?,–
SMILES,PI5P4K alpha inh,PLK1 PBD block,BAZ2B inh,JMJD2A Tudor inh,G9a inh,HP1b chromo inh
Cc1ccccc1NC(=O)C1CC(=O)n2ncnc2N1 (configuration not stated),–,–,–,–,45µM,–
CN(C)c1ccc(NC(=O)Cc2ccccc2)c2ccccc12,–,–,?,–,–,–
NC(=O)C1CCCN(C(=S)NCc2ccc3c(c2)OCO3)C1 (configuration not stated),–,?,–,–,50µM,–
COCCn1c2nc(=O)n(-c3ccccc3)c(=O)c-2nc2ccccc21,–,3.77µM,·,·,·,·
O=C(C1=C(O)C(=O)N(Cc2ccco2)C1c1cccc([N+](=O)[O-])c1)c1ccco1 (configuration not stated),–,–,–,50µM,·,–
CN(C)CCN(C(=O)c1ccc2c(c1)CCCC2)c1nc2cc3c(cc2s1)OCCO3,–,–,–,45µM,·,?
COCCn1c(=O)c(C)nc2cnc(N3CCN(C)CC3)nc21,·,·,·,·,–[0.501 µM],·
Nc1nc(-c2ccccc2)cs1,·,?,–,–,?,?
COc1cccc(-c2nc(-c3ccccc3)nc(N3CCN(C)CC3)c2C#N)c1,–,–,?,56µM,50µM,–
CCOC(=O)CSc1nc2c(sc(=S)n2-c2ccccc2)c(=O)n1-c1ccc(OC)cc1OC,?,4.7µM,–,?,1.6µM,?
Cc1ccc(CNC(=O)C(C)n2c(=O)cc(-c3ccccc3)c3c(C)nn(C)c32)cc1 (configuration not stated),·,·,–,–,–,–
CCCC1(C(=O)OCC)NC(c2ccc(OC)cc2OC)C2C(=O)N(c3ccccc3)C(=O)C21 (configuration not stated),–,–,–,–,–,–
Cc1ccc(NC(=O)CN(C)C2CCCCC2)cc1Br,–,–,50µM,18µM,–[0.501 µM],?
CCn1c2c(c(=O)n3ncc(C(=O)Nc4ccc(Cl)cc4C)c13)CN(Cc1ccc(OC)cc1)CC2,·,·,–,–,–,–
O=C1NC(=S)S/C1=C1\Sc2ccccc2N1CCCS(=O)(=O)O,–,?,?,–[11.4 µM],10µM,?
Cc1nnc2ccc(-c3ccc(NC(=O)c4ccc(Cl)nc4)cc3)nn12,·,·,–,·,79µM,·
COc1cc2c(cc1OC)CN(Cc1cc(=O)oc3cc(C)c(Cl)cc13)CC2,–,–,–,–,10µM,–
COc1ccc(CCN2CC(C(=O)Nc3nccs3)CC2=O)cc1OC (configuration not stated),–,–,·,–,·,–
O=C(/C=C/c1ccco1)NC(=S)Nc1ccccc1O,–,–,39.8µM,–[11.4 µM],31.6µM,?
CCOc1ccc(NCC(=O)N/N=C/C=C/c2ccccc2)cc1,–,–,?,?,11µM,–
CCCCCNCC(=O)Nc1cccc(C(=O)Nc2cccc(C(F)(F)F)c2)c1,–,–,?,5µM,·,?
O=S(=O)(NCc1nc2cccnc2n1Cc1ccccc1)c1ccc2c(c1)CCCC2,·,·,–,–,–,–
Cc1ccc(C)c(N2CCN(C(=O)C3CCN(C(=O)c4cc5sccc5n4C)CC3)CC2)c1,·,·,25µM,?,?,–
Cc1ccc(CN(C(=O)Nc2cccc(Cl)c2)c2ccccn2)cc1,·,·,–,–,–,–
COC(CN1C(=O)C(=O)/C(=C(/O)c2ccccc2)C1c1ccccn1)OC (configuration not stated),–,–,–,–,50.1µM,–
